The list is not random: actives were taken first. Their share in the collection is about 5.7%.
KDM4E inh – qHTS Assay for Inhibitors of Human Jumonji Domain Containing 2E (JMJD2E) | Lysine-specific demethylase 4E (Homo sapiens), B2RXH2 | JMJD2E catalytic domain, FDH-coupled NADH fluorescence (FDH is formaldehyde dehydrogenase) | Potency, µM (series often up to 57.1 µM), for the others: top-dose activity change, negative = inhibition, actives largely listed as inhibitors | 1.6% of 230,000 active | AID 2147, 2009; active = well fitted inhibition curve with a large enough effect, not every such curve was filed as active; inconclusive = small, poorly fitted or top-dose-only effect, or another doubt; inactive = no such curve, though single readings can be large or run the other way;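 note: potency is the fitted concentration of half-maximal effect; 0% = wells with enzyme and -100% = buffer wells without enzyme; nearly all actives have a fitted effect of over 50% in size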
PI5P4Ka inh – qHTS for Inhibitors of phosphatidylinositol 5-phosphate 4-kinase (PI5P4K). PI5P4Kalpha enzyme, ADP-Glo luminescence, 60 min; stronger effect = lower value. max response, %. 1.2% of 330,000 active; active = max response of -50% or lower; inconclusive = between -30% and -50%; inactive = -30% or higher; note: value at the top dose of about 77 µM; % is set by controls: 0 for no effect and ±100 for the full control effect
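Single end-point luminescence (ADP-Glo) quantified ADP from PI5P4Kalpha turnover; ATP 5 microM final, 1 h at RT, 0.1% CHAPS and 0.28 mM EGTA in HEPES pH 7.4.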
L3MBTL1 inh – qHTS Assay for the Inhibitors of L3MBTL1 | Lethal(3)malignant brain tumor-like protein 1 (Homo sapiens), Q9Y468 | AlphaScreen L3MBTL1–H3K9me1 peptide binding | Potency, µM (highest dose often 57.1 µM), without a hit: top-dose activity, negative = inhibition, usual class: inhibitors | 0.66% of 230,000 active; note: potency is the fitted concentration of half-maximal effect; % is set by controls: 0 for no effect and ±100 for the full control effect; nearly all actives have a fitted effect of over 60% in size
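First, the protein-peptide complex forms for 30 min at room temperature (L3MBTL1 50 nM, biotinylated H3K9me1 peptide 75 nM). Next, compounds are pin-transferred and incubated 30 min. Finally, AlphaScreen beads are added and read after 30 min.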
BAZ2B block – qHTS Assay for Inhibitors of BAZ2B | Bromodomain adjacent to zinc finger domain protein 2B (Homo sapiens), Q9UIF8 | AlphaScreen BAZ2B-H3K14Ac peptide displacement | Potency, µM (titrated, usually from 114 µM), inactives show at the highest dose activity change, negative = inhibition, hits mostly inhibitors | 4.4% of 360,000 active; note: potency is the fitted concentration of half-maximal effect; % is set by controls: 0 for no effect and ±100 for the full control effect; nearly all actives have a fitted effect of over 60% in size
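Compounds, titrated to a top concentration of 110 uM, were incubated 30 min at room temperature with preformed BAZ2B/acetyl-K14 H3 peptide complex (50 nM each). Proximity signal was measured by AlphaScreen after 20 min with beads.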
HP1b binding inh – HTS for Inhibitors of HP1-beta Chromodomain Interactions with Methylated Histone Tails. AID 540317, 2011. AlphaScreen HP1-beta / biotin-H3K9me3 peptide binding. 0.56% of 390,000 active. Chromobox protein homolog 1 (Homo sapiens), P83916. Potency, µM (highest dose often 114 µM), for inactives: at the highest dose activity change, negative = inhibition, most hits filed as inhibitors; note: potency is the fitted concentration of half-maximal effect; nearly all actives have a fitted effect of over 70% in size
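Compound inhibition of the preformed complex between 50 nM HP1-beta and 50 nM biotinylated H3K9me3 peptide was read by AlphaScreen. Buffer was PBS pH 7.4 with 0.01% Tween-20. Incubations ran 30 min at room temperature, with 10 ug/mL donor/acceptor beads.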
JMJD2A Tudor inh – qHTS Assay for Inhibitors of JMJD2A-Tudor Domain. AlphaScreen JMJD2A-Tudor / H3K4me3 peptide binding. Potency, µM (highest dose often 114 µM), without a hit: at the highest dose activity change, negative = inhibition, most hits filed as inhibitors. AID 504339, 2011. 4.4% of 390,000 active. Lysine-specific demethylase 4A (Homo sapiens), O75164; note: potency is the fitted concentration of half-maximal effect; % is set by controls: 0 for no effect and ±100 for the full control effect; nearly all actives have a fitted effect of over 50% in size
The depositor's hits bear a star; u = inconclusive; x = no result shown; [ ] = another dose, or the depositor's remark. Unless noted, calls come from the whole dose curve; as a rule, active = well fitted inhibition curve with a large enough effect; inconclusive = small, poorly fitted or top-dose-only effect; inactive = no such curve, though single readings can be large or run the other way.

SMILES | KDM4E inh | PI5P4Ka inh | L3MBTL1 inh | BAZ2B block | HP1b binding inh | JMJD2A Tudor inh
C=CCOc1ccccc1CNc1ccc2c(c1)OCCO2 | u | -25 | x | 71µM* | u | 50µM*
C/C=C/C(=O)OCC(=O)Nc1ccc(OC)c(Cl)c1 | 8% | 1 | 5% | 8% | 12% | -12%
O=[N+]([O-])c1ccc2ncnc(N3CCN(Cc4ccc5c(c4)OCO5)CC3)c2c1 | x | -2 | -8% | 40µM* | -12% | u
Nc1ccc(C(=O)NN2C(=O)[C@H](Cl)C2c2ccc(Cl)cc2)cc1 (some centres not stated) | x | u | x | x | 27% | 3%
COc1ccc(/C=C2/SC(=S)N(Cc3ccccc3)C2=O)cc1O | x | 4 | x | -7% | -5% | u
CC(=O)Oc1cc2c3c(c1)/C(=C1/SC(=S)NC1=O)C(=O)N3C(C)(C)C=C2C | -12% | -76* | -20% | 7.9µM* | u | 11µM*
CCCCCCCCCCCCCCCCOCC(COP(=O)([O-])OCC[N+](C)(C)C)OC (configuration not stated) | 0% | x | x | x | x | x
COCc1[nH]c(=S)c(C#N)cc1C(=O)OC | 25µM* | -62* | -5% | -8% | u | 22µM*
Oc1[nH]c2ccccc2c1N=Nc1ccccn1 | x | 0 | x | x | 29% | -26%
CC(C)(C)SCCNS(=O)(=O)c1ccc(Cl)cc1 | u | -5 | 5% | -1% | -14% | 18µM*
NC(=S)N/N=C/c1c[nH]c2ccc(OCc3ccccc3)cc12 | x | 2 | -14% | 35µM* | -19% | u
COc1ccc(NC(=O)CSc2nc3nc(C)c(Cc4ccccc4)c(C)n3n2)cc1OC | x | x | x | -19% | 17% | -24%
Cc1cccc(C)c1NC(=O)N1CCC(C(N)=O)(N2CCCCC2)CC1 | x | x | x | 0% | 16% | -15%
CCOC(=O)C1CCCN(C(=O)CSc2nc(C)cc(C)n2)C1 (configuration not stated) | x | -18 | x | -1% | -1% | u
COc1ccc(-c2ccc(CCC(=O)O)n2NC(=O)c2ccc(O)cc2)cc1 | -10% | 0 | -2% | -14% | 45% | -17%
CN1CCN(C(=O)CSc2ccc(C(F)(F)F)cc2[N+](=O)[O-])CC1 | 7% | 5 | 6% | -6% | 17% | -2%
Cc1cccc2c(=O)cc(CSc3ccccc3NC(=O)C(C)(C)C)[nH]c12 | x | x | x | 10% | 8%[57 µM] | -5%
CC(C)OC(=O)C(C(=O)C(F)(F)F)c1cc(NS(=O)(=O)c2ccc3c4c(cccc24)C(=O)N3)ccc1O (configuration not stated) | x | x | x | -27% | -3% | -35%
Cc1nnc(N2CCC(C(=O)NCCc3ccccc3Cl)CC2)c2nn(-c3ccccc3)c(C)c12 | x | x | x | -23% | 6% | -30%
O=C(CCN1CCCCC1)c1ccc2c(c1)OCCO2 | -4% | x | -1% | 6% | 3% | -15%
Cc1ccc(-c2cc(-c3coc4ccccc4c3=O)c3c(n2)-c2ccccc2OC3)cc1 | x | x | x | -29% | 24% | -22%
CCCCNCc1cccn1-c1ccccc1 | u | -4 | -11% | 71µM* | u | 5µM*
O=C(CSc1n[nH]c(-c2ccccc2)n1)c1ccc(O)c(O)c1 | 28µM* | x | u | 45µM* | -13% | 63µM*
CC(C)c1cc(-c2n[nH]c(=S)n2Cc2ccccc2)cs1 | u | x | -7% | -12% | 0% | -27%
Cc1cc(Cl)c(OCCCN(C)C)c(Br)c1 | u | 0 | -13% | -37% | u | 8.9µM*
SMILES | KDM4E inh | PI5P4Ka inh | L3MBTL1 inh | BAZ2B block | HP1b binding inh | JMJD2A Tudor inh
CCOC(=O)c1cc(S(=O)(=O)N2CCN(c3ccccc3)CC2)[nH]n1 | x | x | x | -32% | 3%[57 µM] | -16%
COc1ccccc1-c1cncnc1NCc1cccnc1 | -9% | x | x | x | x | x
Cc1ccc(-c2c(C(=O)Nc3ccc(F)c(F)c3)oc(=O)c3ccccc23)cc1 | x | x | x | -14% | 36% | -14%
CCOC(=O)C1CCCN(C2CC(=O)N(c3ccccc3)C2=O)C1 (configuration not stated) | 3% | 8 | 8% | 2% | 46% | 2%
Cc1ccc(NC(=S)N(CCCN2CCCC2)Cc2cccn2Cc2ccc(Cl)cc2)cc1C | 5% | 1 | x | -14% | -23% | 50µM*
COc1cc(OC)c(OC)cc1CN1CCN(c2ccc(F)cc2)CC1 | u | 0 | -19% | 50µM* | u | 45µM*
CN1CCN(c2ncc3c(n2)CCN(Cc2ccc(Br)s2)C3)CC1 | x | x | x | -28% | 11% | 79µM*
C/C=C\C=C/C(=O)Nc1cccc(C2=NOC3(C2)C[C@@H](C(N)=O)N(C(=O)c2ccc(Cl)cc2)C3)c1 (some centres not stated) | u | -66* | x | u | 11% | -32%
COc1ccc(NC(=O)CSc2nnc(Cc3cccn3C)n2CCc2ccccc2)c(OC)c1 | -6% | x | -15% | 50µM* | -28% | u
COc1ccc(NC(=S)NCCc2c[nH]c3ccc(OC)cc23)c(OC)c1 | 4% | x | -23% | 45µM* | -36% | u
COc1ccc(/C=N\NC(=O)C2C(=O)NCC2c2ccccc2)cc1O (configuration not stated) | -6% | -57* | -4% | 3% | u | u
Cc1ccc(OCC(=O)N/N=C/c2cccn2C)cc1 | -1% | -6 | -20% | u | -27% | -33%
CCN(CC#CCC1(O)c2ccccc2-c2ccccc21)CCO | -1% | x | 0% | u | -4% | 89µM*
CCN1CCN(c2ncc3c(n2)CCN(Cc2ccc(C)s2)C3)CC1 | x | x | x | u | -20% | 79µM*
N#Cc1nc(Cc2cccc3ccccc23)oc1NCCN1CCCCC1 | -4% | x | -6% | 79µM* | -10% | u
Cc1ccc(OCc2n[nH]c(=S)n2-c2ccc(Cl)cc2)cc1 | x | 5 | -3% | -38% | 12% | u
COc1ccccc1CNC(=O)c1ccc2ccccc2n1 | x | 2 | x | 79µM* | 41% | -6%
Cc1[nH]c2ccccc2c1C(=O)COC(=O)C1CC(O)CN1S(=O)(=O)c1ccc(Cl)cc1 (configuration not stated) | x | -27 | -4% | 0% | -14%[57 µM] | 32µM*
Cc1cc(N2CCN(c3cccc(C(F)(F)F)c3)CC2)n2nc(-c3ccccc3C)nc2n1 | x | x | x | -18% | 14% | -23%
Cc1c(NC(=O)Nc2cc(Cl)ccc2Cl)c(=O)n(-c2ccccc2)n1C | x | 1 | x | -2% | 23% | -14%

High-throughput results deposited in PubChem BioAssay by National Center for Advancing Translational Sciences (NCATS).
